Screening results: PubChem BioAssay, The Scripps Research Institute Molecular Screening Center
GPR151 activ: activates the human receptor GPR151; Q8TDV0; PathHunter beta-arrestin GPR151 cells, luminescence; activation, % at 11.2 µM; actives 1% (n = 650,000); AID 1508602; in the data active = activation above about 4.9%;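 also: 0% = median of compound wells and 100% = cells with positive control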
FBW7 activator: human FBW7 E3 ligase activation, primary screen; AID 1259310; Q969H0; AlphaScreen FBW7–phospho-cyclin E peptide binding, activator screen; actives 0.13% (n = 650,000); normalized activity (activation), % at 26.1 µM; in the data active = normalized activity above about 1.9%;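 also: purified mutant Fbw7 with reduced substrate affinity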
MITF primary: human MITF inhibition, primary screen. AlphaScreen MITF homodimerization, bead proximity signal. inhibition, % at 2.6 µM. actives 0.91% (n = 650,000). AID 1259374; in the data active = inhibition above about 50%;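 also: 0% = vehicle wells with protein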
Target sequence (O75030 whole entry, looked up): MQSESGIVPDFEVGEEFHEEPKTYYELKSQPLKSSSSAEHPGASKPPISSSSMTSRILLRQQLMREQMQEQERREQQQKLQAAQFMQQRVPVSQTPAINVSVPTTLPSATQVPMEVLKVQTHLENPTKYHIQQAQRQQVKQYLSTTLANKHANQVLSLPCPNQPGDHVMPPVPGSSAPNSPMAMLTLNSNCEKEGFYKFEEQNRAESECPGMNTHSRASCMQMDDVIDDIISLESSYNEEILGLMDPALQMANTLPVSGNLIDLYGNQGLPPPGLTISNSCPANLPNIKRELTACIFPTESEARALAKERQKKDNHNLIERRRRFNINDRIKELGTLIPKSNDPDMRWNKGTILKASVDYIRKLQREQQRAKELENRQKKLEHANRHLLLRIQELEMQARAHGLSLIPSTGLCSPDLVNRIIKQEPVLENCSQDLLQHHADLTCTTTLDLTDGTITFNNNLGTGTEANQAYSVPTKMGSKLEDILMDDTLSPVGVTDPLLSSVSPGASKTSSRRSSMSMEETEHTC
TEAD-YAP inh: TEAD-YAP interaction inhibition | HEK-TIYL cells, TEAD-Gal4/YAP UAS-luciferase luminescence | actives 1.4% (n = 640,000) | AID 1259422 | inhibition, % at 9.12 µM; in the data active = inhibition above about 32%;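 also: 0% = median of test compound wells and 100% = reference inhibitor wells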
GPR151 confirm: confirmation of human GPR151 activators; AID 1508609; 6,700 tested, under 10 active; GPR151 PathHunter beta-arrestin cells, luminescence, 90 min; % of EA-reagent control over plate median; activation, % at 11.2 µM; shares compounds with GPR151 activ;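 active = mean percent activation across replicates above the confirmation screen cutoff of 4.91%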
GPR119 counter: counter-screen for GPR151 activators: effect on human GPR119. shares compounds with GPR151 activ. GPR119 PathHunter beta-arrestin cells, luminescence, 90 min; 0 = compound-well median, 100 = enzyme-acceptor control. activation, % at 11.2 µM. actives 0.3% (n = 6,700). AID 1508611;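 active = mean percent activation in the counterscreen above 29.09%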;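 also: counterscreen on off-target GPR119 to flag nonselective hits from the GPR151 activator screen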
* marks the source's active call; other numbers are inactive results; ! = not active in a repeat. Rows were chosen to be rich in hits. Some 3.5% of all compounds tested hit in one or more screens of this group.

Screening COCCCNc1nc(-c2ccccc2F)nc2ccccc12 returned GPR151 activ 6.3*, FBW7 activator 0.1, MITF primary -31.8, TEAD-YAP inh 10.9, GPR151 confirm -0.6 and GPR119 counter -14.5.
CCCCC[C@H](O)/C=C/C1=C(CCCCCCC(=O)O)C(=O)CC1 was read as GPR151 activ 5.6*!, FBW7 activator 0.1, MITF primary 3.5, TEAD-YAP inh -11.3, GPR151 confirm 0.9 and GPR119 counter -4.1.
`CCn1c(C(=O)O)c(CC(=O)N(C)c2cc(Cl)ccc2OC)c2ccccc21` gave GPR151 activ -1.2, FBW7 activator 0.2, MITF primary -7.9 and TEAD-YAP inh -4.6.
`O=C(NCc1ccccc1)c1ccccc1Nc1ccnc(Nc2ccc(N3CCOCC3)cc2)c1` gave GPR151 activ 10.6*, FBW7 activator -0.5, MITF primary 8.1, TEAD-YAP inh 37.2*, GPR151 confirm -0.1 and GPR119 counter -1.9.
`CCN(CC)c1ccc(C(=O)NCCc2ccccc2)cc1` gave GPR151 activ 7.0*, FBW7 activator 0.1, MITF primary 5.8, TEAD-YAP inh -46.9, GPR151 confirm 0.3 and GPR119 counter 7.4.
For O=C(O)CNC(=O)/C(=C/c1ccc(F)cc1)NC(=O)c1ccccc1 the results were GPR151 activ 0.5, FBW7 activator -0.1, MITF primary 17.7 and TEAD-YAP inh 0.8.
For COc1ccccc1-c1csc(NC(=O)/C=C/c2ccccc2)n1 the results were GPR151 activ 0.3, FBW7 activator 0.3, MITF primary 7.2 and TEAD-YAP inh -6.8.
Screening CCOC(=O)c1cnc(SC2CC(=O)N(c3cccc(F)c3)C2=O)nc1N (stereo not drawn) returned GPR151 activ 7.5*, FBW7 activator 0.0, MITF primary -1.7, TEAD-YAP inh 0.4, GPR151 confirm 0.1 and GPR119 counter 4.0.
Cc1ccc(C(=O)N2CCN(c3ccccc3)CC2)cc1N was read as GPR151 activ 0.6, FBW7 activator 0.0, MITF primary 12.5 and TEAD-YAP inh -5.6.
`CCOC(=O)c1ccc(NS(=O)(=O)c2cc(Cl)ccc2OCC)cc1` gave GPR151 activ -1.2, FBW7 activator 0.1, MITF primary -14.6 and TEAD-YAP inh 8.6.
For CCN1C=CC=C/C1=C1\SC(=S)N(C)C1=O the results were GPR151 activ 7.3*, FBW7 activator 0.0, MITF primary 11.9, TEAD-YAP inh 1.7, GPR151 confirm -1.7 and GPR119 counter -9.4.
`COc1ccc(CC2(CCC(=O)NCc3cnn(C)c3C)CCC(=O)N2)c(F)c1` (stereo not drawn) gave GPR151 activ 5.1*, FBW7 activator 0.3, MITF primary -7.1, TEAD-YAP inh -1.4, GPR151 confirm 1.1 and GPR119 counter 10.0.
Screening Cc1ccc(N2CC(NC(=O)C3CCCC3)CC2=O)cc1C (stereo not drawn) returned GPR151 activ 5.5*, FBW7 activator 0.2, MITF primary -15.2, TEAD-YAP inh 6.2, GPR151 confirm 0.6 and GPR119 counter 6.0.
`CC(C)c1ccc(N(C)S(=O)(=O)c2ccc3[nH]cc(C(=O)NCCN4CCOCC4)c(=O)c3c2)cc1` gave GPR151 activ 5.1*, FBW7 activator -0.3, MITF primary -18.4, TEAD-YAP inh -0.9, GPR151 confirm -1.0 and GPR119 counter 0.2.
For COc1ccc(-n2cc(-c3ccccc3)c3c(NCc4ccc5c(c4)OCO5)ncnc32)cc1 the results were GPR151 activ 6.1*, FBW7 activator 0.4, MITF primary 16.4, TEAD-YAP inh -0.6, GPR151 confirm -0.1 and GPR119 counter 9.1.
CCOC(=O)c1c(C)nc2c(c1-c1ccccc1)/C(=N/O)CC(C)(C)C2 was read as GPR151 activ -0.3, FBW7 activator 0.5, MITF primary 12.9 and TEAD-YAP inh -4.4.
For COc1ccc(CCNc2cc(C)nc(Nc3ccc(-n4ccnc4)cc3)n2)cc1 the results were GPR151 activ 5.3*, FBW7 activator -0.1, MITF primary 20.2, TEAD-YAP inh 76.9*, GPR151 confirm 2.9 and GPR119 counter 53.8*.
For NS(=O)(=O)c1ccc(CCNC(=O)c2ccc(C#Cc3ccccc3)o2)cc1 the results were GPR151 activ 2.1, FBW7 activator -0.1, MITF primary 8.5 and TEAD-YAP inh 18.1.
For COc1cc(CN2CCN(C(=O)c3cc(OC)c(OC)c(OC)c3)CC2)c([N+](=O)[O-])cc1OC the results were GPR151 activ -1.5, FBW7 activator -0.4, MITF primary 36.0 and TEAD-YAP inh -3.8.
COc1ccc(C(O)C(C)c2nc3ccccc3n2C)cc1 (stereo not drawn) was read as GPR151 activ 6.3*, FBW7 activator -0.3, MITF primary -5.5, TEAD-YAP inh 5.1, GPR151 confirm 0.4 and GPR119 counter 2.1.
For Cc1ccc(C(=O)Nc2cccc(-c3nc4cc(C)ccc4o3)c2)cc1 the results were GPR151 activ 3.5, FBW7 activator -0.3, MITF primary 2.2 and TEAD-YAP inh 10.2.
Screening CCOC(=O)CNC(=O)C(Cc1ccccc1)NC(=O)OCc1ccccc1 (stereo not drawn) returned GPR151 activ 0.4, FBW7 activator -0.1, MITF primary -4.8 and TEAD-YAP inh 4.2.
For COC(=O)c1ccccc1NC(=O)COc1ccc(C=O)cc1 the results were GPR151 activ 8.0*, FBW7 activator -0.1, MITF primary 1.1, TEAD-YAP inh -0.4, GPR151 confirm 0.3 and GPR119 counter -9.6.
`CCCNC(=O)c1cc(-c2ccccn2)nc2ccccc12` gave GPR151 activ 0.5, FBW7 activator -0.1, MITF primary 9.2 and TEAD-YAP inh 9.0.
For COc1ccc2c(c1)OC/C(=C\c1cccs1)C2=O the results were GPR151 activ -1.3, FBW7 activator -0.2, MITF primary 10.1 and TEAD-YAP inh -44.9.
Screening O=C(CCn1ncc2ccccc21)N1CCCC1c1nc(-c2ccncc2)n[nH]1 (stereo not drawn) returned GPR151 activ 1.1, FBW7 activator 0.0, MITF primary 10.0 and TEAD-YAP inh 9.5.
For COCCCNC(C)CC(C)(C)c1ccc(C)o1 (stereo not drawn) the results were GPR151 activ -0.8, FBW7 activator 0.0, MITF primary 16.9 and TEAD-YAP inh -9.3.
For CC(=O)C1=C(O)C(=O)N(Cc2cccnc2)C1c1ccc(O)cc1 (stereo not drawn) the results were GPR151 activ 5.4*, FBW7 activator 0.1, MITF primary -13.3, TEAD-YAP inh 9.6, GPR151 confirm 0.5 and GPR119 counter 16.6.
For NC(=O)C[n+]1cccc(/C=N/O)c1 the results were GPR151 activ 6.3*, FBW7 activator 0.0, MITF primary 3.3, TEAD-YAP inh -2.9, GPR151 confirm -0.4 and GPR119 counter -2.3.
For CCCCOc1ccc(/C=C/C(=O)N2CCCCC2)cc1 the results were GPR151 activ 5.6*, FBW7 activator 0.2, MITF primary 3.5, TEAD-YAP inh -37.9, GPR151 confirm 0.7 and GPR119 counter -6.6.
